Assay results: PMC12214610

Assays:
[1] = target: Glutamate synthase [NADPH] small chain (UniProt P09832)
[2] = target: Glycine--tRNA ligase beta subunit (UniProt P00961)
[3] = target: Integration host factor subunit beta (UniProt P0A6Y1)
Myosin-9 = Myosin-9 (UniProt P35579)
[4] = target: Phenylalanine--tRNA ligase alpha subunit (UniProt P08312)
[5] = target: Succinate--CoA ligase [ADP-forming] subunit alpha (UniProt P0AGE9)
Transketolase 2 = Transketolase 2 (UniProt P33570)
[6] = target: Uncharacterized protein YqjD (UniProt P64581)
[7] = target: Unconventional myosin-XVIIIa (UniProt Q92614)
Unconventional myosin-XVIIIa, sequence (Q92614 whole entry): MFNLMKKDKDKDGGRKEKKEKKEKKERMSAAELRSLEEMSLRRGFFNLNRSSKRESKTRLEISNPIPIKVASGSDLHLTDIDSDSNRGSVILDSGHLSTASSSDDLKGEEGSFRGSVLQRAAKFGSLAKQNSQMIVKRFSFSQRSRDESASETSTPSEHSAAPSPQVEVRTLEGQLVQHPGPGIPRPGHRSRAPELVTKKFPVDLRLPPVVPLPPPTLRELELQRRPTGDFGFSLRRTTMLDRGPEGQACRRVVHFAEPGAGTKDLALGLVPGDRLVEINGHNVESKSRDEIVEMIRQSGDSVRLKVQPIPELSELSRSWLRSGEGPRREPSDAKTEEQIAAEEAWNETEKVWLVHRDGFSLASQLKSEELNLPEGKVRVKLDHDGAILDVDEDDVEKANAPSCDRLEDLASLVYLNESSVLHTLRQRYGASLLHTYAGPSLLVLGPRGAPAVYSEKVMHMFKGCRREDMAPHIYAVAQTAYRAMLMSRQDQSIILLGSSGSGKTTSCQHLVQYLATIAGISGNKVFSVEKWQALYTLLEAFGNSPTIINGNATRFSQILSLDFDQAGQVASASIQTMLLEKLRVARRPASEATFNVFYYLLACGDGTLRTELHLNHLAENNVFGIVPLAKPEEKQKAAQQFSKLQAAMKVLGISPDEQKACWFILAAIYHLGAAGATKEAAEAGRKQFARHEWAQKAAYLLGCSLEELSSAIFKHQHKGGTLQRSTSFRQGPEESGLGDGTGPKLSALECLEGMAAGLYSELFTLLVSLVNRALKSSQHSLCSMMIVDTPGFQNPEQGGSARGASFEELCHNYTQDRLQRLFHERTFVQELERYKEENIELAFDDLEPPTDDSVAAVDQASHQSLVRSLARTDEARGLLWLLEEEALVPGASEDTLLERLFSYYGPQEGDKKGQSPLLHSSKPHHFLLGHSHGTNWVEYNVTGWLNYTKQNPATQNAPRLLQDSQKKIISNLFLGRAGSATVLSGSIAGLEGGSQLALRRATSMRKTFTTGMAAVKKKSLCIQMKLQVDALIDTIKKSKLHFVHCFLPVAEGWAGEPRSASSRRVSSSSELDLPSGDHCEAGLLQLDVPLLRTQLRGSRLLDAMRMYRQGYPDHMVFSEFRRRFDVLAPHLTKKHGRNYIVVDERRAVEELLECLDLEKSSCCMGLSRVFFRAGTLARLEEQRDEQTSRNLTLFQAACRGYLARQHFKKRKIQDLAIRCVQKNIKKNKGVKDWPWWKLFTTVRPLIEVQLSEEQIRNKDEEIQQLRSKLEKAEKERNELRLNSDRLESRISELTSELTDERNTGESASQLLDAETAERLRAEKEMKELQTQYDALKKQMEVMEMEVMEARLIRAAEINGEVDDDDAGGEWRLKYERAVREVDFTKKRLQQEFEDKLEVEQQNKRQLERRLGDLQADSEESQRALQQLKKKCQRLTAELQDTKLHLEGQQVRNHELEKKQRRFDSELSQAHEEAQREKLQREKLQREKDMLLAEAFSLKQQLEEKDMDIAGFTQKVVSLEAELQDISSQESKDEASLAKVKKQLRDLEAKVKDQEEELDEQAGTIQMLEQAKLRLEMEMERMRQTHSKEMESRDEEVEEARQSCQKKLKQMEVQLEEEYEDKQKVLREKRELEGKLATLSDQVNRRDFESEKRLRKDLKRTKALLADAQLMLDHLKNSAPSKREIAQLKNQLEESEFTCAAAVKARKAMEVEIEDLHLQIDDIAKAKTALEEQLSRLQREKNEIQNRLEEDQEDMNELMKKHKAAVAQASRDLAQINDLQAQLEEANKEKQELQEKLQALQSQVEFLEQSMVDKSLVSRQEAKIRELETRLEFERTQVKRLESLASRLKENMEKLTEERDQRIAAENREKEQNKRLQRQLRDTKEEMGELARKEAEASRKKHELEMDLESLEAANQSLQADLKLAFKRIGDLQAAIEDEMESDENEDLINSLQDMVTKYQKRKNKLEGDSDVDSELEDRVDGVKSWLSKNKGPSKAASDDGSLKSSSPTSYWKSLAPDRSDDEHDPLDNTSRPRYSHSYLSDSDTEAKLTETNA

Succinate--CoA ligase [ADP-forming] subunit alpha, sequence (P0AGE9 whole entry): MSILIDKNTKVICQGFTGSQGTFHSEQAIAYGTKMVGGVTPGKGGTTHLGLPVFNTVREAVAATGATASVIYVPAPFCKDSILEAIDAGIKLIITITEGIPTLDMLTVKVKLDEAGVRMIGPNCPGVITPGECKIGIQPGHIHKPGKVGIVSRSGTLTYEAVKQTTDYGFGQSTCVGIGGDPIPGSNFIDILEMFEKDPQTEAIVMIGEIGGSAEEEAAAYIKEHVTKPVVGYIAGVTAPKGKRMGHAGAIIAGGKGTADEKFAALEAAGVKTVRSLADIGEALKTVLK
Uncharacterized protein YqjD, sequence (P64581 whole entry): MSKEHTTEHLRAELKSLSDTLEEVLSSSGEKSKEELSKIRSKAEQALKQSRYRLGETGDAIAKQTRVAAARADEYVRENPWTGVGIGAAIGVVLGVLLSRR
Glycine--tRNA ligase beta subunit, sequence (P00961 whole entry): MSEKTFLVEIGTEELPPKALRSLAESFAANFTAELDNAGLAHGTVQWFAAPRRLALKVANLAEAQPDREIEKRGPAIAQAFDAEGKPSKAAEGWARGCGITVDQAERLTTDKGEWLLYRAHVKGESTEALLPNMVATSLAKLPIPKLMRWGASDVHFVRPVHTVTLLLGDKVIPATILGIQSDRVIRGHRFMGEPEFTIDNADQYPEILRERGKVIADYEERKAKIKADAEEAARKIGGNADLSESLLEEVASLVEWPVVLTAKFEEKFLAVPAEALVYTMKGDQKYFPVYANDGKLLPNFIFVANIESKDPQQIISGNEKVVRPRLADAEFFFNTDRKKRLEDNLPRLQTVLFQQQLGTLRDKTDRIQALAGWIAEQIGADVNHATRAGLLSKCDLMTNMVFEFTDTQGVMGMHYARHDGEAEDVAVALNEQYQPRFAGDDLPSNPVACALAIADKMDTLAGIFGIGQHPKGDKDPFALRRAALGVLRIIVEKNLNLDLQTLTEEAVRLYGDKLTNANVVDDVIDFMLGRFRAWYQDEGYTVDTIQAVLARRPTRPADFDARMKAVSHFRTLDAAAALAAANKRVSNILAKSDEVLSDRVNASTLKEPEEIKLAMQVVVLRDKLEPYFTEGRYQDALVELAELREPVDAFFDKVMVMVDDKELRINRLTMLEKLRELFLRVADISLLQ
Glutamate synthase [NADPH] small chain, sequence (P09832 whole entry): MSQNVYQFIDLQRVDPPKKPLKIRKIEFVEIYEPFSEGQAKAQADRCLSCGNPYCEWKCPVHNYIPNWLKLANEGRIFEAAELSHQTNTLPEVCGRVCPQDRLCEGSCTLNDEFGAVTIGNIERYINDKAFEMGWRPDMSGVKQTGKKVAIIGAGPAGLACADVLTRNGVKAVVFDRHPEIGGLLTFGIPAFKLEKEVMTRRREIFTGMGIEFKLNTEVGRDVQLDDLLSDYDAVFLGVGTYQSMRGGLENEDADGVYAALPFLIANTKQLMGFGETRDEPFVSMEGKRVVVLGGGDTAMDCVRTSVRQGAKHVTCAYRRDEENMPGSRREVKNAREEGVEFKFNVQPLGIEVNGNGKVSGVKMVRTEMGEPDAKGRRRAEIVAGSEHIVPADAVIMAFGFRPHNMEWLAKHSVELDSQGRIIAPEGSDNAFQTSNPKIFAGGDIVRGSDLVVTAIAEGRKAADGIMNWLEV
Phenylalanine--tRNA ligase alpha subunit, sequence (P08312 whole entry): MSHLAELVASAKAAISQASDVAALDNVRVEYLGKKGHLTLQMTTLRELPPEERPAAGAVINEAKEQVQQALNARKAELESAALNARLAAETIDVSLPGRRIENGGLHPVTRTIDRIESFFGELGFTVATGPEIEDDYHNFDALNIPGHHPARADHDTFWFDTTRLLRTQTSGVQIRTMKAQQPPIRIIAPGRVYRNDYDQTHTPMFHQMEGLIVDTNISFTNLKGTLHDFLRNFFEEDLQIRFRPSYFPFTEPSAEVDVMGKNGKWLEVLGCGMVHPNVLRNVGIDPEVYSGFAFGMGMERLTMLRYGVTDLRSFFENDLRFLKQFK
Transketolase 2, sequence (P33570 whole entry): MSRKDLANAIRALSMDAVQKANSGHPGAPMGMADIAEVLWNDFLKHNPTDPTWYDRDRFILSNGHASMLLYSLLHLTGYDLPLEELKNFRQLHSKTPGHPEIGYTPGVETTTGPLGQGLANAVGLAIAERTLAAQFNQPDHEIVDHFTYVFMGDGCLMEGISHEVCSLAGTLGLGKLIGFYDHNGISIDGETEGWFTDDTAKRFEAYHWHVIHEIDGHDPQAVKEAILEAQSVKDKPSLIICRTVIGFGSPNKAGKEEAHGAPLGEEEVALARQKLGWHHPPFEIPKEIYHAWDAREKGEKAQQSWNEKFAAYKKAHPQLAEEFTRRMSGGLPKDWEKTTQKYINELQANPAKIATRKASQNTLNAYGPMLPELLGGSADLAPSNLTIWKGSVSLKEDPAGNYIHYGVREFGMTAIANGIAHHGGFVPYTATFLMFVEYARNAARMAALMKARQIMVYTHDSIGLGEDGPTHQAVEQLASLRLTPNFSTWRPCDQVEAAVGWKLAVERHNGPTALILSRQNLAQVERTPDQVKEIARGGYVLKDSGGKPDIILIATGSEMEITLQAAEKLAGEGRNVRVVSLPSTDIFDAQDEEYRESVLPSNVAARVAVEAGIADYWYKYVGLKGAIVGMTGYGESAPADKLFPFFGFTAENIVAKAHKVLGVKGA
Integration host factor subunit beta, sequence (P0A6Y1 whole entry): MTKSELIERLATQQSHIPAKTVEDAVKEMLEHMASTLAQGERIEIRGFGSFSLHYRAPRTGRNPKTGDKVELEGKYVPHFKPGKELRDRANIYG

Glutamate synthase [NADPH] large chain, P09831
listed as a hit [1]: yes

Glycine--tRNA ligase alpha subunit, P00960
listed as a hit [2]: yes

Integration host factor subunit alpha, P0A6X7
listed as a hit [3]: yes

Myosin regulatory light polypeptide 9, P24844
listed as a hit (Myosin-9): yes

Phenylalanine--tRNA ligase beta subunit, P07395
listed as a hit [4]: yes

Succinate--CoA ligase [ADP-forming] subunit beta, P0A836
listed as a hit [5]: yes

Transketolase 1, P27302
listed as a hit (Transketolase 2): yes

Protein ElaB, P0AEH5
listed as a hit [6]: yes

Myosin-9, P35579
listed as a hit [7]: yes
